From PubChem BioAssay AID624296 (National Center for Advancing Translational Sciences (NCATS), 2012)
The whole screen tested about 350,000 compounds, of which about 9,900 (2.8%) were called active. Roughly 15% stayed inconclusive and do not appear here. Only a selection was taken, and actives are over-represented in it overall. Unmarked numbers belong to inactive results. Calls come from the whole dose curve; as a rule, active = well fitted activation curve with a large enough effect; inconclusive = small, poorly fitted or top-dose-only effect; inactive = no such curve, though single readings can be large or run the other way.

Test: A quantitative high throughput screen for small molecules that induce DNA re-replication in MCF 10a normal breast cells. For activity, positive = re-replication: % of control where 0% means no effect. Note: nearly all actives have a fitted effect of over 50% in size.
Details: MCF 10A DNA re-replication, Hoechst nuclear intensity, 48 h; series mostly up to 46.1 µM; activity, positive = re-replication: at the top concentration
Potency is the fitted concentration of half-maximal effect.

Row | Structure (SMILES) | activity, positive = re-replication [%] | Potency
1 | C[C@]12CC[C@H](O)CC1=CCC1C2CC[C@@]2(C)C1CC[C@@H]2NC(=O)CCC(=O)O (stereo not given in full) | -1.85 | 
2 | CC(=O)c1c(C)[nH]c(C(=O)OCC(=O)Nc2c(C)cccc2C)c1C | 7.67 | 
3 | CC(=O)N1CCc2c(sc(NC(=O)CCS(=O)(=O)c3ccc(C)cc3)c2C(N)=O)C1 |  | 3.26 µM (active)
4 | CCOC(=O)c1c(C)[nH]c2c1-c1ccccc1C(=O)C2=O |  | 1.3 µM (active)
5 | CS(=O)(=O)c1ccc(Cl)c(NC(=O)Nc2ccccc2)c1 | 2.54 | 
6 | CC(=O)c1cc(C#N)c(N2CCCCC2)nc1C | 11.6 | 
7 | CC(=C/c1ccccc1)/C=N/NC(=O)c1cc(C)oc1C | 10.6 | 
8 | CC(=O)c1ccc(NC(=O)c2sc3nc4n(c(=O)c3c2C)CCCCC4)cc1 | 13.7 | 
9 | COc1ccc(CCC(C)N2CCc3ccccc3C2)cc1 (stereo not given) | -2.26 | 
10 | COc1ccc(-c2sc3ccc(OC)cc3c2C#Cc2ccccn2)cc1 |  | 18.4 µM (active)
11 | Cc1ccc(F)cc1NC(=O)CSCc1c(C)noc1C | 9.05 | 
12 | CCCCC(=O)N/N=C(\C)CC(=O)Nc1cc(Cl)ccc1OC | -0.526 | 
13 | COc1cccc(NC(=O)CN(C)C(=O)CSC(=S)N2CCCC2)c1 | 1.18 | 
14 | COc1cc2ccccc2cc1C(=O)Nc1ccccc1C | 0.228 | 
15 | Cn1nccc1CNC(=O)c1ccnn1C | 2.28 | 
16 | COc1ccc(CC(=O)N[C@@H]2c3cc(OC)c(OC)cc3C[C@H]2OCc2ccccc2)cc1 | -30.6 | 
17 | Cc1ccc(NC(=O)C2CCC(C(C)(C)C)CC2)cc1S(=O)(=O)N1CCOCC1 (stereo not given) |  | 18.4 µM (active)
18 | O=C(COC(=O)c1ccccc1O)NCc1ccco1 | 1 | 
19 | O=C(O)C(c1cccs1)C1(O)CCCCC1 (stereo not given) | 0.694 | 
20 | COc1cccc(CNC(C)C(=O)Nc2ccc(S(=O)(=O)N3CCCC3)cc2)c1 (stereo not given) | 5.52 | 

Row | Structure (SMILES) | activity, positive = re-replication [%] | Potency
21 | Cc1cc(Cl)ccc1OCCCC(=O)NCc1ccncc1 | 2.15 | 
22 | COc1ccc(Cl)cc1NC(=O)CN(C)CC(=O)Nc1ccc2c(c1)OCO2 | 7.09 | 
23 | O=C(O)c1ccccc1N=N/C(=N/Nc1cc(S(=O)(=O)O)ccc1O)c1ccccc1 | -5.64 | 
24 | CN(C)C(=O)CCc1ccc2c3c([nH]c2c1)[C@]1(CCC2CCCC2)[C@@H](C(=O)N2CCOCC2)C[C@H](CC(=O)NCc2ccco2)C(=O)N1CC3 | 0.547 | 
25 | CCOC(=O)C(=CNc1cccc(C)n1)C(=O)OCC | 2.73 | 
26 | CC1=Nn2c(nnc2-c2ccccc2)SC1 | -3.17 | 
27 | O=C(N/N=C/c1ccc2c(c1)OCO2)C(=O)N1CCCC1 | 14.4 | 
28 | COc1ccc(Br)cc1CN(C)C(=O)C1CC(=O)N(C2CCCC2)C1 (stereo not given) | 1.01 | 
29 | O=C(COc1cccc(-n2cnnn2)c1)NCCC1=CCCCC1 | 8.98 | 
30 | OCC1(CCc2ccccc2)CCN(Cc2ccc3nsnc3c2)CC1 | -0.27 | 
31 | O=C1CCC/C=C/C[C@@H](CC(=O)N(CCO)Cc2ccccc2)C(=O)NC[C@H](c2ccccc2)O1 | -4.51 | 
32 | O=C(NCc1cc(C(F)(F)F)cc(C(F)(F)F)c1)C1CC(c2cccc(F)c2)=NO1 (stereo not given) | -1.76 | 
33 | Cc1ccc(NNC(=O)c2c(F)cccc2Cl)cc1Cl | 0 | 
34 | Cc1ccc(C(=O)N/C(=C\c2cn(C)c3ccccc23)C(=O)N2CCN(C)CC2)cc1 | 0.634 | 
35 | COC(=O)c1ccc(C(=O)NC2CC(C)(C)Cc3c2cnn3-c2ccc(F)cc2)nc1 (stereo not given) |  | 20.6 µM (active)
36 | CC(=O)NC12CC3CC(C1)CC(C(=O)N1CCN(S(=O)(=O)c4cccs4)CC1)(C3)C2 | 5.55 | 
37 | O=C(Cc1nn[nH]n1)NCCC1=CCCCC1 | 0.509 | 
38 | COC(=O)c1cc2c(N)c(C(=O)c3ccc(Cl)cc3)sc2nc1C(OC)OC |  | 20.6 µM (active)
39 | CCOC(=O)c1cc(C#N)c(N2CCCCC2)nc1-c1ccccc1 |  | 13 µM (active)
40 | COc1ccc(NC(=O)C(=O)NCC(=O)Nc2cccc(C(F)(F)F)c2)cc1 | -3.28 | 

Row | Structure (SMILES) | activity, positive = re-replication [%] | Potency
41 | CCOc1cc(C=NNC(=O)CCCC(=O)NN=Cc2ccc(O)c(OCC)c2)ccc1O | -6.13 | 
42 | CC(OC(=O)CN1C(=O)COc2ccccc21)C(=O)NCc1ccc(F)cc1 (stereo not given) | -13.3 | 
43 | CCNc1nc(-c2cc3ccccc3o2)cs1 | 12.7 | 
44 | COc1ccc(C2(CNC(=O)Cc3ccc(OC)c(OC)c3)CCCC2)cc1 | 3.5 | 
45 | Cc1ccc(C)c(N2CCN(C(=O)CCc3nc(-c4cccc(C(F)(F)F)c4)no3)CC2)c1 | 1.26 | 
46 | Cc1ccc(S(=O)(=O)Nc2ccc3c(c2)C(=O)N([C@H](C)CO)C[C@@H](C)[C@@H](CN(C)C(=O)Nc2cccc4ccccc24)O3)cc1 | 5.8 | 
47 | COc1ccc(/C=C/C(=O)N2CCCC2)cc1OC | -0.699 | 
48 | CC(=O)N(C1=C(Cl)C(=O)c2ccccc2C1=O)c1ccc(C(=O)O)cc1 |  | 5.8 µM (active)
49 | CC1CCCCC1NC(=O)/C(C#N)=C/C=C/c1ccccc1[N+](=O)[O-] (stereo not given) |  | 2.91 µM (active)
50 | CCN(CC)CCCC(C)n1c2nc(=O)[nH]c(=O)c-2nc2cc(Cl)ccc21 (stereo not given) | 27.2 | 
51 | CCOC(=O)c1c(-c2ccccc2)csc1NC(=S)NC(=O)c1ccccc1 | 17.7 | 
52 | CN(CC(=O)Nc1ccc(F)c(F)c1F)C(=O)C1CC(=O)N(C2CCCC2)C1 (stereo not given) | -28.2 | 
53 | CCN(CC)S(=O)(=O)c1ccc(NC(=O)CN(c2cccc(F)c2)S(C)(=O)=O)cc1 | 14.2 | 
54 | COC(=O)COc1cccc2c(=O)n(CC(=O)NCc3ccccc3)ccc12 |  | 2.59 µM (active)
55 | O=C(COC(=O)c1ccc2c(c1)OCCO2)NCc1ccccc1 | -0.36 | 
56 | O=C(N=C1SC2CS(=O)(=O)CC2N1c1ccccc1)c1ccccc1 (stereo not given) | -22.6 | 
57 | CC(=O)Oc1ccc(OC(C)=O)c2c1C1C=CC2CC1 |  | 10.3 µM (active)
58 | COc1ccc(CNc2c(CO)cnc3c2cnn3C)cc1 |  | 14.6 µM (active)
59 | O=C(C1=C[C@H](c2coc3ccccc3c2=O)C[C@H](OCc2ccc(CO)cc2)O1)N1CCOCC1 | 12.5 | 
60 | CCC1S/C(=N/N=C/c2ccco2)NC1=O (stereo not given) | 4.53 | 
